Experimental data as given in PubChem BioAssay.
Calls of active or inactive are those of the source.

What was measured:
Albumin (Bos taurus) = Albumin (Bos taurus) (UniProt P02769); test: bovine serum albumin binders on microarray, profiling panel, artefact control for SMM control protein annotation, biochemical, small-molecule microarray, Alexa647 label, 635/667 nm fluorescence (AID 1118); settings: BSA-A647 binding, fluorescence 635 nm, higher = more signal;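 also: score merges 667 nm emission intensity and signal-to-noise per printed compound spot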
Sequence of Albumin (Bos taurus) (P02769 whole entry, looked up): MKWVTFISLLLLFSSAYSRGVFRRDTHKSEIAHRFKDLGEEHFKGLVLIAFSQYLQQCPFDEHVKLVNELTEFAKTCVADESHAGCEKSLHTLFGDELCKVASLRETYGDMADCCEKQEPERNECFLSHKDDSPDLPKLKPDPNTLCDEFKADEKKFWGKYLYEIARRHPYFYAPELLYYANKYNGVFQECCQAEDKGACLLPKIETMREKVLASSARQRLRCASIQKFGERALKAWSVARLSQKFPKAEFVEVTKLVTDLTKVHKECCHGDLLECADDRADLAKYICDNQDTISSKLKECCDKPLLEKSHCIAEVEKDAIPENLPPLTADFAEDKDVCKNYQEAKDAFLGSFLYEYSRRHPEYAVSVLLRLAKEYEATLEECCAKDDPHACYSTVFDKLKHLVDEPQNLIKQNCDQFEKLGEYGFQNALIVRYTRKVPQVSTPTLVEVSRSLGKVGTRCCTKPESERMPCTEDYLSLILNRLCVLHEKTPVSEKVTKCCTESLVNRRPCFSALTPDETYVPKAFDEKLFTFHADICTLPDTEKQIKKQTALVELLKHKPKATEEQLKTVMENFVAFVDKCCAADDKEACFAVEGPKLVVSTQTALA

[1] = small-molecule microarray binders of probe aXIP, primary screen, biochemical, NeuroSMM set, 635/667 nm fluorescence (AID 1119); settings: higher = more signal, called active from +8 up or from −8 down;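 also: probe is the protein aXip251-270 applied at 1 µg/mL to compound-printed slides; binding of probe to printed compounds measured as 667 nm fluorescence plus signal to noise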
[2] = small-molecule binders of probe aNOTCH3, primary screen, biochemical, small-molecule microarray, 635/667 nm fluorescence (AID 1120); settings: higher = more signal;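 also: probe is a biotin-tagged antibody raised against NOTCH3 rather than NOTCH3 protein; score merges spot fluorescence near 667 nm with spot signal to noise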
[3] = small-molecule binders of probe aNOTCH2, primary screen, biochemical, small-molecule microarray, 635/667 nm fluorescence (AID 1121); settings: higher = more signal;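 also: score merges feature fluorescence read at 667 nm with its signal to noise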
[4] = target: Carbonic anhydrase 2 (Homo sapiens) (UniProt P00918); test: CAII small-molecule binders, profiling panel, biochemical, small-molecule microarray, Alexa647-labelled CAII (AID 1122); settings: CAII-A647 binding fluorescence, higher = more signal
[5] = COS7 lysate on small-molecule microarray, probe aHis, 635 nm (AID 1123); settings: COS7 cell lysate, fluorescence, higher = more signal;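 also: z-score combines 667nm fluorescence intensity with signal-to-noise per printed compound spot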
[6] = compound binding in COS7 lysate, probe aLAP1, primary screen, cell lysate, small-molecule microarray (AID 1124); settings: probe aLAP1, fluorescence, higher = more signal;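 also: lysate comes from COS7 cells expressing LAP1 and is applied at 0.3 µg/mL; score merges spot fluorescence near 667 nm with signal-to-noise over triplicate slides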
Sam68 (KHDRBS1) = test: Sam68 small-molecule binders, primary screen, biochemical, small-molecule microarray, 635 nm fluorescence (AID 1125); settings: small-molecule microarray binding, higher = more signal;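 also: score merges 667 nm channel intensity with signal to noise over triplicate slides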
[7] = tested on: Chordin-like protein 2 (CHRDL2); test: CHRDL2 small-molecule binders, primary screen, biochemical, small-molecule microarray, 635 nm fluorescence (AID 1126); settings: small-molecule microarray binding, fluorescence 635 nm; higher = more signal;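 also: printed compound slides probed with Chrdl2 protein at 4 µg/mL for 1 h at 4 C; score merges 667 nm emission intensity with signal to noise over three replicate slides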
[8] = target: Concanavalin-A (Canavalia ensiformis) (UniProt P02866); test: ConA small-molecule binders, primary screen, artefact control for SMM control protein annotation, biochemical, small-molecule microarray, Alexa647 label, 635 nm (AID 1127); settings: ConA-A647 binding fluorescence, higher = more signal;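 also: z combines 667 nm emission intensity with signal-to-noise across three replicate slides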
Sequence of Concanavalin-A (Canavalia ensiformis) (P02866 whole entry, looked up): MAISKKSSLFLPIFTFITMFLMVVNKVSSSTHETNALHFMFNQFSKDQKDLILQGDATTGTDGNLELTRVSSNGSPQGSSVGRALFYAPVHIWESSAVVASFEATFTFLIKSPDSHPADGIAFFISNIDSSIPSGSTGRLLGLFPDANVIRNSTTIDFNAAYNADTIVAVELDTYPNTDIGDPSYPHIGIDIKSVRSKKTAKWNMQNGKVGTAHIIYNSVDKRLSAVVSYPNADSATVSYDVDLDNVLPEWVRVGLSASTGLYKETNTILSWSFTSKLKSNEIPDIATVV

[9] = anti-His antibody binders, primary screen, artefact control for SMM control protein annotation, biochemical, small-molecule microarray, 635 nm fluorescence (AID 1128); settings: anti-His Alexa647 antibody binding, higher = more signal;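 also: score merges feature fluorescence with signal-to-noise for each printed compound spot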
[10] = tested on: Human papillomavirus type 1a E7 protein (residues 1-88); test: HPV1a E7 small-molecule binders, primary screen, biochemical, small-molecule microarray, residues 1-88, 635 nm (AID 1129); settings: small-molecule microarray binding, fluorescence 635 nm; higher = more signal
[11] = target: Focal adhesion kinase 1 (Homo sapiens) (UniProt Q05397); test: small-molecule microarray binders of FAK, primary screen, biochemical, 635/667 nm fluorescence, BSA, DTT (AID 1130); settings: PTK2 binding, 635 nm fluorescence, higher = more signal;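 also: composite of spot emission at 667 nm and signal to noise over triplicate slides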
Sequence of Focal adhesion kinase 1 (Homo sapiens) (Q05397 whole entry, looked up): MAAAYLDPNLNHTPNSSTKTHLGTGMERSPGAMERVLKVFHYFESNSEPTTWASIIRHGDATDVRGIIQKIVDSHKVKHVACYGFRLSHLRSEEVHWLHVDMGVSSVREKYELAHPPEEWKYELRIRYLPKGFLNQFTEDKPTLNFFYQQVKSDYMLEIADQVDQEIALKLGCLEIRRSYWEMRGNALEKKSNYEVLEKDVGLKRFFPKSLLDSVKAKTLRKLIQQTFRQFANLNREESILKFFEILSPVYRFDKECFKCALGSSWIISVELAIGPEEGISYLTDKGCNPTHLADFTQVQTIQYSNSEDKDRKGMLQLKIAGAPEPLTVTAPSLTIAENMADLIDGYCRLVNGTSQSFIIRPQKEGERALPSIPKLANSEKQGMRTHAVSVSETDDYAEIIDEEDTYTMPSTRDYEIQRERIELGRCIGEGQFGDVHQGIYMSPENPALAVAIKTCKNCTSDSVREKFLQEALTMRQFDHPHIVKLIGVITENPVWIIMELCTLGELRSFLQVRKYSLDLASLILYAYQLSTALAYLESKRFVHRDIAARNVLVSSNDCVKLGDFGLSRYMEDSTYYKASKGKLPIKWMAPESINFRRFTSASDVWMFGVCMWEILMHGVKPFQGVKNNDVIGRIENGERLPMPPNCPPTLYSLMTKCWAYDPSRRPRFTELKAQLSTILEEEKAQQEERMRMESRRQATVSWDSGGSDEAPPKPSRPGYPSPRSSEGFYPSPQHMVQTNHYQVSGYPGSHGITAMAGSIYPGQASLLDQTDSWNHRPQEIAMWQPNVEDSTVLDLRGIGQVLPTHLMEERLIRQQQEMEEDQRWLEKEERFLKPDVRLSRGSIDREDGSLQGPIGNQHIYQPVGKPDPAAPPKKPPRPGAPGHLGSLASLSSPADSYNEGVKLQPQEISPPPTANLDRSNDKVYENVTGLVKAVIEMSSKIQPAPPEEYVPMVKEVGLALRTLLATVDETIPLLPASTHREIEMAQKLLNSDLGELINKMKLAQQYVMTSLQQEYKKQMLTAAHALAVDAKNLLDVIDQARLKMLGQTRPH

[12] = tested on: Fibrinogen (Alexa647-labelled); test: fibrinogen binders on compound microarrays, profiling panel, artefact control for SMM control-protein annotation, biochemical, small-molecule microarray, 635/667 nm fluorescence (AID 1131); settings: fibrinogen-A647 binding fluorescence, higher = more signal;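 also: z-score merges 667 nm fluorescence with per-spot signal-to-noise over triplicate slides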
[13] = target: Follistatin (Homo sapiens) (UniProt P19883); test: follistatin binders on small-molecule microarrays, primary screen, biochemical, small-molecule microarray, 635/667 nm fluorescence (AID 1132); settings: FST binding, 635 nm fluorescence, higher = more signal
Sequence of Follistatin (Homo sapiens) (P19883 whole entry, looked up): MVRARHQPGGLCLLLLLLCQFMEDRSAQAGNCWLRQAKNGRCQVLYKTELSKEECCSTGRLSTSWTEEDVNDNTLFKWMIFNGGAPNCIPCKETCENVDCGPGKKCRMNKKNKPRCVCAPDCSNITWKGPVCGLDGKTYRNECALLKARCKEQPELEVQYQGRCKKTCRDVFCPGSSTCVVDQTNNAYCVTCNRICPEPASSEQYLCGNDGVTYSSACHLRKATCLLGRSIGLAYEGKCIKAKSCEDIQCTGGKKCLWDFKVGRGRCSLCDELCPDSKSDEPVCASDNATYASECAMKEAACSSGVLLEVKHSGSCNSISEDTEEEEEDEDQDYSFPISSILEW

[14] = target: Fibroblast growth factor 2 (Homo sapiens) (UniProt P09038); test: FGF2 binders on small-molecule microarrays, primary screen, biochemical, small-molecule microarray, 635/667 nm fluorescence (AID 1133); settings: small-molecule microarray binding, FGF2, fluorescence 635/667; higher = more signal
Sequence of Fibroblast growth factor 2 (Homo sapiens) (P09038 whole entry, looked up): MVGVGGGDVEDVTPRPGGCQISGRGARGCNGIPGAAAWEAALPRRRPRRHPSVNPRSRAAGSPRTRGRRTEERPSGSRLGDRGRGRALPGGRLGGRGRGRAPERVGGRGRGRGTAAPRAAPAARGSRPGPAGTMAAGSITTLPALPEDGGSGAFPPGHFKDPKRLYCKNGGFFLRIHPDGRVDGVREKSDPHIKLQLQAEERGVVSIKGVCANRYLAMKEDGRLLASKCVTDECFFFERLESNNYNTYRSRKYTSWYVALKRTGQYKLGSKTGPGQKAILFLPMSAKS

[15] = mitochondrial membrane potential change in A549 cells, profiling panel, cell-based, JC-1 fluorescence, basal, 24 h, 100 nL (AID 1138); settings: higher = more signal;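 also: A549 lung adenocarcinoma cells under basal conditions with no added stimulus; test concentration not given here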
Lefty1 = Lefty1 binders on small-molecule microarrays, primary screen, biochemical, small-molecule microarray, 635/667 nm fluorescence (AID 1139); settings: small-molecule microarray binding, fluorescence 635/667; higher = more signal
[16] = tested on: wheat germ agglutinin (Triticum aestivum), Alexa647-labelled; test: wheat germ agglutinin binders on compound microarrays, profiling panel, artefact control for SMM control-protein annotation, biochemical, small-molecule microarray, 635/667 nm fluorescence (AID 1140); settings: WGA-A647 binding, 635 nm fluorescence, higher = more signal;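 also: score merges 667 nm feature emission with signal to noise over triplicate slides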
[17] = target: Luciferin 4-monooxygenase (Photinus pyralis) (UniProt P08659); test: firefly luciferase enzyme inhibitors, primary screen, biochemical, luminescence, purified enzyme, 2006 set (AID 1141); settings: SteadyGlo luminescence, 30 min, higher = more signal, called active from +8 up or from −8 down;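 also: cell-free assay with purified firefly luciferase at 100 ng per well in PBS; test concentration not given here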
Sequence of Luciferin 4-monooxygenase (Photinus pyralis) (P08659 whole entry, looked up): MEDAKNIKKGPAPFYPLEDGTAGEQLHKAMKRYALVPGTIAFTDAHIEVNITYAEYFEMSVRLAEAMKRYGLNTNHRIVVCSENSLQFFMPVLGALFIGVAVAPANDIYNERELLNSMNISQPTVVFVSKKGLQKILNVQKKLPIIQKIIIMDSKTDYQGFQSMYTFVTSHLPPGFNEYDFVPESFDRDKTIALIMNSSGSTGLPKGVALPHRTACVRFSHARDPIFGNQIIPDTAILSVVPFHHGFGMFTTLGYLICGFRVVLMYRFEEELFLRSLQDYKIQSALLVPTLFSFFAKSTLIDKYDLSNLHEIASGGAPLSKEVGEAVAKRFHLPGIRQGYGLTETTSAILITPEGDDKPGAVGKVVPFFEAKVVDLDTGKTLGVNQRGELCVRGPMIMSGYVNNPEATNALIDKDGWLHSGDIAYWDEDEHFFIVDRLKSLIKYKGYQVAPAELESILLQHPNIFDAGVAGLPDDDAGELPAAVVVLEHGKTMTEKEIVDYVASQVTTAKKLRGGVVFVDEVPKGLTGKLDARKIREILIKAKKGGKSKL

SMILES | composite z-score (Albumin (Bos taurus)) | composite Z-score [1] | composite z-score [2] | composite z-score [3] | composite z-score [4] | composite z-score [5] | composite z-score [6] | composite z-score (Sam68 (KHDRBS1)) | composite z-score [7] | composite z-score [8] | composite z-score [9] | composite z-score [10] | composite z-score [11] | composite z-score [12] | composite z-score [13] | composite z-score [14] | z-score [15] | composite z-score (Lefty1) | composite z-score [16] | z-score [17]
CCCC[C@H]1OB(O)C[C@H]2C1=C(COc1ccccc1)Cn1c(=O)n(-c3ccccc3)c(=O)n12 | 0.196 | 0.131 (inactive) | 0.0705 | -0.114 | 0.247 | 1.1 | 0.0367 | 1.14 | 0.357 | 0.501 | 0.458 | 0.711 | -0.0229 | 0.333 | 1.1 | 0.302 | -0.0843 | 0.976 | 0.09 | -0.25 (inactive)
CC(C)C(CO)N1C(=O)[C@@H]2[C@H]3C(=O)OCC=C[C@H]3OC23C=CCN(Cn2nnc4ccccc42)C(=O)[C@@H]13 (stereo not given in full) | -1.25 | -0.274 (inactive) | -0.226 | -0.204 | 0.931 | -0.0704 | -0.215 | -0.821 | -1.73 | -1.34 | 0.36 | -0.938 | 0.118 | -0.424 | -0.802 | -1.05 | -0.58 | -1.72 | -0.203 | 0.152 (inactive)
CCOC(=O)C1=CC[C@@H](c2cccc(Br)c2)N(S(=O)(=O)c2ccc(C)cc2)[C@H]1c1ccc([N+](=O)[O-])cc1 | 0.861 | 0.338 (inactive) | 0.0116 | -0.0856 | 0.586 | 2.45 | 0.885 | 1.08 | 0.625 | 1 | 0.822 | 1.22 | 0.359 | 1.01 | 0.782 | 0.873 | 1.99 | 0.726 | 0.743 | 1.96 (inactive)
COC(=O)[C@@]1(Cc2ccc(OC)cc2)[C@H]2c3cc(C(=O)N4CCCC4)n(CCF)c3C[C@H]2CN1C(=O)c1ccccc1 | 0.978 | 0.573 (inactive) | 1.97 | 1.15 | 0.755 | 3.15 | 0.478 | 0.757 | -0.258 | 0.99 | 2.31 | 1.17 | 0.896 | 1.04 | 0.411 | -0.0251 | -1.32 | -0.3 | 1.06 | 1.49 (inactive)
C=CCC(OC(C)=O)[C@@H]1[C@@H](N(Cc2ccc(-c3cccc(C(F)(F)F)c3)o2)C(=O)c2cccc3ccccc23)c2cc(OCCCO)ccc2N1C(=O)c1ccc(-c2ccccc2)cc1 (stereo not given in full) | -0.0913 | -0.0505 (inactive) | 0.0058 | -0.053 | -0.406 | -0.647 | -0.272 | -0.407 | 0.634 | -0.402 | 0.955 | -0.661 | -0.438 | -0.739 | 0.999 | 0.598 | -0.328 | 0.641 | -0.643 | 0.23 (inactive)
COC(=O)C(CC#Cc1ccc2c(c1)[C@]1(C(=O)N2)[C@H](C(=O)N2CCc3cc(OC)c(OC)cc3C2)[C@H]2C(=O)O[C@H](c3ccccc3)[C@H](c3ccccc3)N2[C@@H]1c1ccc(OCCO)cc1)C(=O)OC | 0.438 | -0.715 (inactive) | 0.239 | -0.0664 | 0.413 | 2.17 | 0.969 | 1.31 | 0.506 | 0.942 | 1.47 | 1.19 | 0.344 | 0.99 | 1.01 | 1.71 | -1.29 | 0.928 | 1.23 | -1.9 (inactive)
COC(=O)[C@@]1(Cc2ccc(OC)cc2)[C@H]2c3cc(C(=O)N4CCCC4)n(Cc4ccc(C)o4)c3C[C@H]2CN1C(=O)c1ccccc1 | 0.963 | -0.282 (inactive) | 0.74 | 0.0489 | 0.614 | 1.23 | 0.0793 | 0.762 | -0.425 | 0.88 | 0.849 | 1.2 | -0.0727 | -0.369 | 1.09 | -0.648 | -3.11 | -0.211 | 0.26 | -22.4 (active)
Cc1ccc(C(C)CC(O)C2C=CC3C(=O)N(Cc4ccccc4)C(=O)C3N2n2cnnc2)o1 (stereo not given) | 1.03 | 0.391 (inactive) | 1.3 | 0.654 | 0.461 | 1.7 | 0.704 | 1.12 | -0.377 | 1.17 | 1.54 | 0.942 | -0.103 | 0.923 | 0.713 | 0.0103 | -1.49 | 0.273 | 0.842 | 0.785 (inactive)
